# Reference: PubChem BioAssay (NCI)
# The panel holds about 83,000 compounds, 20% with a hit somewhere; the sample as a whole holds those more often.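 Step 1: grow cells in 96-well plates. Step 2: add test compound at a single concentration. Step 3: incubate 48 h. Step 4: record percent growth.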 A number with no mark means an inactive call. Active and inactive are the calls of the source. The calls were made as follows: active = growth percent below 10; inactive = the rest.
# System: SF-539 CNS
# Experiment: NCI-60 one-dose screen, 48 h (100 = growth as untreated, 0 = no growth, -100 = all killed)
# Settings: 10 µM unless noted
row,SMILES,growth
1,Cc1ccc(-c2onc3c(=O)[nH]nc(-c4ccccc4)c23)cc1,-4.93% (active)
2,O=C1CSC(=S)N1CCc1ccc(O)cc1,85.2%
3,CNC(=O)c1cc(Oc2ccc(NC(=O)Nc3ccc(Cl)c(OC(F)(F)F)c3)c(F)c2)ccn1,50.6%
4,N#C/C(=C\c1ccc(-c2ccc(Cl)c(Cl)c2)o1)c1nc(-c2ccco2)cs1,101%
5,O=S(=O)(Nc1ccc(OC(F)F)cc1)c1ccc(-c2cnc(C3CC3)o2)cc1,79.2%
6,O=C1Nc2cc(-c3ccc(O)cc3)ccc2/C1=C/c1ccc[nH]1,-14.6% (active)
7,CON1C(=O)CC[C@]2(C)[C@H]3CC[C@@H]4C([C@@]5(C)CCC(=O)O5)CC[C@@]4(C)[C@]3(C)CC[C@H]2C1(C)C (some centres undefined),99.8%
8,Cn1cc(C(=O)c2nc(-c3c[nH]c4ccc(Br)cc34)no2)c2cc(F)ccc21,99.1%
9,COc1ccc(-n2nc(C)c3c(Nc4ccc(NC(=O)Nc5cccc(C(F)(F)F)c5)cc4)ncnc32)cc1,2.75% (active)
10,CC(C)C1=C[C@@]23CC[C@@H]4[C@](C)(CCC[C@@]4(C)C(=O)N4CCCNCC4)[C@H]2C[C@@H]1[C@H]1C(=O)CCC(=O)[C@H]13,93.7%
11,C#CCOc1ccc2ncnc(N3CCC(NC(=O)CCl)CC3)c2c1,74.6% [8.25 µM]
12,Cc1ccc(NC(=O)/C=C/c2ccccc2)c(C(N)=O)c1,0.356% (active)
13,COc1ccc(/C=C\c2cc(OC)c(OC)c(OC)c2)cc1OC(=O)c1cccc(Cn2cc(CCOC(=O)[C@H](N)Cc3cn(C)c4ccccc34)nn2)c1,-13.6% (active)
14,O=C1c2ccccc2C(=O)c2c1ccc1[nH]c(-c3cccs3)nc21,77.5%
15,CN1CCN(Cc2ccc(NC(=O)c3cncc(C#Cc4cncn5ccnc45)c3)cc2C(F)(F)F)CC1,52.4%
16,CC(C)(C)c1cc(/C=N\NC(=O)/C=C/C=C/c2ccc3c(c2)OCO3)c(O)c(C(C)(C)C)c1,87.5%
17,CCCc1cc(=O)n2c(C(=O)Nc3ccc(F)cc3)c(C(=O)Nc3ccc(F)cc3)sc2n1,63.2% [30 µM]
18,O=C(O)COc1ccc(Cl)cc1C1CCCCC1,107%
19,NC(=O)c1cc(Br)ccc1NC(=O)/C=C/c1ccccc1,9.78% (active)
20,Cc1nn(-c2ccc(F)cc2)c2ncnc(Oc3ccc(NC(=O)Nc4ccc(Cl)c(C(F)(F)F)c4)cc3)c12,96.8%

row,SMILES,growth
1,CSc1nc(-c2cccc(NC(=O)CCl)c2)c(C#N)c(=O)n1C,38.6%
2,CCCCN(CCCC)CCCn1c(-c2ccccc2)ccc1-c1ccccc1,67.4%
3,Cc1c(/C=C/[N+](=O)[O-])ccc2c1[nH]c1ccccc12,94.2%
4,c1ccc(Cn2cc(-c3nc4ccccc4s3)c3cccnc32)cc1,100%
5,O=C(N/N=C/c1c[nH]c2ccccc12)c1cc(-c2ccccc2)on1,84.6%
6,CCCn1c(=O)[nH]c(N)c([C@H]2c3ccccc3Oc3[nH]c(=O)n(CCC)c(=O)c32)c1=O,100%
7,CC(=O)O[C@H]1[C@@H]2OC(=O)C(CSc3ccccc3)[C@@H]2C[C@H]2O[C@]2(C)CC/C=C(\C)CCC[C@@H]1C (some centres undefined),57%
8,O=C1Nc2ccc(Br)cc2C12Oc1ccccc1C1CC(c3ccc(F)cc3)=NN12 (centres undefined),91.9%
9,C=C1c2nc3ccccc3n2C=C(c2cccc(Cl)c2)N1Cc1ccc(OC)cc1,-15% (active)
10,C#CC(F)(F)[C@]1(O)CC[C@H]2[C@@H]3CCC4=CC(=O)CCC4=C3[C@@H](c3ccc(C(C)=O)cc3)C[C@@]21C,-81.9% (active)
11,CC(=O)O[C@H]1CC[C@]2(C)[C@H]3CC=C4[C@@H]5CC(C)(C)CC[C@]5(C(=O)NCCNCCNCCN)CC[C@@]4(C)[C@]3(C)CC[C@H]2C1(C)C,86.2%
12,COc1ccc(-c2cc(NC(=O)Nc3ccc4ncsc4c3)no2)cc1,102%
13,CCN(CC)c1ccc(-c2cc(-c3cc(OC)c(OC)c(OC)c3)nc(N3CCOCC3)c2C#N)cc1,35.6%
14,CC1=CC(=NN=c2cc(C)n([O-])c(C)c2)C=C(C)[N+]1=O,105%
15,Cc1ccc2oc(=O)cc(C3c4ccc([nH]4)C(c4cc(=O)oc5ccc(C)cc45)c4ccc([nH]4)C(c4cc(=O)oc5ccc(C)cc45)c4ccc([nH]4)C(c4cc(=O)oc5ccc(C)cc45)c4ccc3[nH]4)c2c1 (centres undefined),-75.1% (active)
16,COc1cc2c(cc1-c1c(C)noc1C)ncc1nc(C3CCOCC3)n([C@@H](C)COC(F)F)c12,31.8%
17,Cc1[nH]c(-c2cc(N)ccc2Cl)c2c1C(=O)CCCC2,25.3%
18,O=S(=O)(Nc1ccc(Br)c(Cl)c1)c1ccc(-c2cnc(C3CC3)o2)cc1,-19.8% (active)
19,C=CC(=O)Nc1cccc(-c2nc(SC)nc(NCCN3CCOCC3)c2C#N)c1,93.3%
